One experiment has as its system C33A. Put plainly: Primary qHTS to identify gynecologic anti-cancer compounds using libraries of approved drugs and bioactive compounds (AID 1345084). Note: nearly all actives have a fitted effect of over 55% in size. Note: potency is the fitted concentration of half-maximal effect. To be noted: Gynecologic cancer cell panel viability, ATPlite luminescence, 48 h; series mostly up to 57.5 µM. The procedure, abridged:
(§1)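 Cells, 1,000 per well, were allowed to settle for 16 h at 37 C before compound addition. Five concentrations were tested for 48 h, and viability was read by ATPlite luminescence after 15 min at room temperature.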
In general terms: qHTS replaces the single test concentration by a dilution series.

In the next experiment the test system is CASKI. Described as above. As to conditions: Gynecologic cancer cell panel viability, ATPlite luminescence, 48 h; series mostly up to 57.5 µM. The procedure, abridged: as §1
In general terms: Cellular ATP, detected with luciferase, serves as a proxy for viable cell number.

The test system of a further experiment is Es-2. The description is as above. To be noted: Gynecologic cancer cell panel viability, ATPlite luminescence, 48 h; series mostly up to 57.5 µM. The procedure, abridged:
as §1

The test system of a further experiment is HeLa. The experiment is described as above. To be noted: Gynecologic cancer cell panel viability, ATPlite luminescence, 48 h; series mostly up to 57.5 µM. The method, boiled down:
as §1

A further experiment has as its system Hek293T. The description is as above. To be noted: Gynecologic cancer cell panel viability, ATPlite luminescence, 48 h, control line for the selectivity index; series mostly up to 57.5 µM. The procedure, abridged:
as §1

For the next experiment, the system named is JEG-3. The description is as above. To be noted: Gynecologic cancer cell panel viability, ATPlite luminescence, 48 h; series mostly up to 57.5 µM. The procedure, abridged: as §1
A further experiment concerns OV90. The description is as above. As to conditions: Gynecologic cancer cell panel viability, ATPlite luminescence, 48 h; series mostly up to 57.5 µM. The method, boiled down:
as §1

A further experiment relates to PA-1. The description is as above. As to conditions: Gynecologic cancer cell panel viability, ATPlite luminescence, 48 h; series mostly up to 57.5 µM. The procedure, abridged:
as §1

For another experiment, the system named is Tov-21-G. The experiment is described as above. As to conditions: Gynecologic cancer cell panel viability, ATPlite luminescence, 48 h; series mostly up to 57.5 µM. The method, boiled down:
as §1

For a further experiment, the system named is Tov112D. The experiment is described as above. To be noted: Gynecologic cancer cell panel viability, ATPlite luminescence, 48 h; series mostly up to 57.5 µM. The method, boiled down:
as §1

Experiment [1] in a line: Drug repurposing screens with cells derived from glioblastoma tumor samples (AID 1345199). For activity, negative = cell killing: % is set by controls: 0 for no effect and ±100 for the full control effect. Note: nearly all actives have a fitted effect of over 40% in size. Note: potency is the fitted concentration of half-maximal effect. To be noted: GBM patient neurospheres viability, ATP luminescence, 48 h. The method, boiled down: (§2)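 Four patient lines of CD133+ GBM neurospheres were screened at several concentrations; hits were retested in those lines plus three slower-growing GBM lines, using 48-hour treatment and ATP-based viability.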

The test system of another experiment is CAOV3. Put plainly: Primary qHTS to identify gynecologic anti-cancer compounds using libraries of approved drugs and bioactive compounds (AID 1345084). Note: nearly all actives have a fitted effect of over 55% in size. Note: potency is the fitted concentration of half-maximal effect. To be noted: Gynecologic cancer cell panel viability, ATPlite luminescence, 48 h; series mostly up to 57.5 µM. The method, boiled down:
as §1

A further experiment relates to SKOV3. The description is as above. As to conditions: Gynecologic cancer cell panel viability, ATPlite luminescence, 48 h; series mostly up to 57.5 µM. The procedure, abridged: as §1
For experiment [2], the target named is Nuclear receptor subfamily 1 group I member 2 (Rattus norvegicus) (UniProt Q9R1A7). The experiment can be described thus: qHTS assay for small molecule activators of the rat pregnane X receptor (rPXR) signaling pathway (AID 651751; call rule not given here; note: 0% is about no effect). As to conditions: rPXR reporter cells, luciferase (One-Glo), 24 h.
Experiment [3] is described as follows: qHTS assay for small molecule activators of the human pregnane X receptor (PXR) signaling pathway (AID 720659; call rule not given here; note: 0% is about no effect).
For another experiment, the system named is astro. The experiment can be described thus: Drug repurposing screens with cells derived from glioblastoma tumor samples (AID 1345199). For activity, negative = cell killing: % is set by controls: 0 for no effect and ±100 for the full control effect. Note: nearly all actives have a fitted effect of over 40% in size. Note: potency is the fitted concentration of half-maximal effect. To be noted: viability, ATP luminescence, 48 h; series mostly up to 45.9 µM. The method, boiled down: as §2
Where [4] appears, read: at 45.9 µM (top of the series), tumour line B.
[5] abbreviates: at 45.9 µM (top of the series), tumour line D.
The mark [6] stands for this setting: at 46 µM (top of the series), tumour line A.

Values joined by “and” are separate entries in the source; they are usually repeats but may differ in a detail not shown here. Equal values may be shown once. Unmarked numbers belong to inactive results. Results filed as inconclusive are left out. More than one record can exist for a structure, and the calls need not agree. Active and inactive are the calls of the source. Unless noted, calls come from the whole dose curve; as a rule, active = well fitted curve in the direction sought with a large enough effect; inconclusive = small, poorly fitted or top-dose-only effect, or another doubt; inactive = no such curve, though single readings can be large; an effect the other way counts as inactive or inconclusive.

Chain of Nuclear receptor subfamily 1 group I member 2 (Rattus norvegicus) (Q9R1A7 whole entry, looked up): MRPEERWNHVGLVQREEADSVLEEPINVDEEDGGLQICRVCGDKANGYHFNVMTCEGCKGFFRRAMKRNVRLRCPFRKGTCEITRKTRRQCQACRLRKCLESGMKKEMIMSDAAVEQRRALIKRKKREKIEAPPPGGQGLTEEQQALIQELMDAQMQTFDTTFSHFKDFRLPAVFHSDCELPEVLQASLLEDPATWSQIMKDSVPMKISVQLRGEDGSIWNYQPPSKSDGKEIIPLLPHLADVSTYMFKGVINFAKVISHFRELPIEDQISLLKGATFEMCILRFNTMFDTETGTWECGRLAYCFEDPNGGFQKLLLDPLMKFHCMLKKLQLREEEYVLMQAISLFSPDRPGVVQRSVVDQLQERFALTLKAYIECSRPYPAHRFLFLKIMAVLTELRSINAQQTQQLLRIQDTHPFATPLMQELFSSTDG

With `C[C@]12CCC(=O)C=C1CC[C@@H]1[C@@H]2CC[C@@]2(C)[C@H]1CC[C@]2(C)O`, the Potency result with C33A, in the experiment with Es-2, in the experiment on OV90, in the experiment with PA-1, in the experiment with Tov-21-G and with Tov112D was “inactive” throughout. Besides, the molecule was classed as inactive with CASKI, in the experiment with Hek293T and in the experiment on JEG-3. Also, the Potency in the experiment on HeLa is 22.4 µM (active); in experiment [1] (tumour line A), 12.6 µM (active) and 20 µM (active). The activity, negative = cell killing is -4.4% and -14.4% in experiment [1] (setting [4]); -24.9% and -19.8% in experiment [1] (setting [5]).
Consider `COP(=S)(OC)SCN1C(=O)c2ccccc2C1=O`, for which the Potency result with C33A, in the experiment on Es-2, with HeLa, in the experiment on OV90, with PA-1 and with Tov-21-G was “inactive” in each case. Further, in the experiment with Tov112D, the Potency entry was “inactive”. Further, the result (with CAOV3; with CASKI; in the experiment on Hek293T; with JEG-3; in the experiment with SKOV3; in experiment [3]) was inactive. For the same molecule, the activity, negative = cell killing was -19.8% in experiment [1] (setting [4]) and -8.89% in experiment [1] (setting [5]). Besides, the max response in experiment [2] was -5.41%.
`Clc1ccc2c(c1)C(c1ccccc1)=NCc1nncn1-2`: the activity, negative = cell killing is -7.06% in [1] (setting [4]) and 3.75% in [1] (setting [5]).
As for `O=C(N/N=C/c1ccc([N+](=O)[O-])o1)c1cc([N+](=O)[O-])cc([N+](=O)[O-])c1O`, the Potency result with C33A, with Es-2, in the experiment with HeLa, in the experiment with OV90, with PA-1 and in the experiment on Tov-21-G was “inactive” in each case. In addition, the Potency result in the experiment on Tov112D was “inactive”. Moreover, the molecule was called inactive in the experiment on CAOV3, in the experiment on CASKI, in the experiment on Hek293T, in the experiment with JEG-3 and in the experiment with SKOV3. Further, the results for the activity, negative = cell killing in [1] (setting [4]) and in experiment [1] (setting [5]) were -13.9% and -24.1%, respectively.
Consider `COc1ccc2c(c1)C13CCCC[C@@H]1C(C2)N(C)CC3` (some centres undefined), for which the figures for the activity, negative = cell killing in [1] (setting [4]) and in experiment [1] (setting [5]) were -6.27% and -5.01%, respectively. Besides, in [1] (tumour line A), the Potency is 35.5 µM (active).
On to `O=c1c(C2CC(c3ccc(-c4ccc(Br)cc4)cc3)Cc3ccccc32)c(O)sc2ccccc12` (centres undefined), for which the Potency result in the experiment with C33A, in the experiment on Es-2, in the experiment with PA-1 and in the experiment on Tov112D was “inactive” in each case. Also, the call in the experiment on CASKI, in the experiment on Hek293T and in the experiment on SKOV3 was inactive.
Take `C[C@@H](N)[C@@H](O)c1ccccc1`: the Potency entry in the experiment on C33A, in the experiment with Es-2, in the experiment on HeLa, with OV90, with PA-1 and in the experiment with Tov-21-G was “inactive” throughout. Also, the Potency entry in the experiment on Tov112D and with astro was “inactive” each time. Besides, the result in the experiment with CAOV3, with CASKI, in the experiment on Hek293T, in the experiment with JEG-3 and in the experiment with SKOV3 was inactive. Also, the activity, negative = cell killing in experiment [1] (at 21.2 µM (top of the series), tumour line B) was -14.5%; in experiment [1] (at 21.2 µM (top of the series), tumour line D), 16.2%; in [1] (at 21.3 µM (top of the series), tumour line A), -20.6%.
Consider `NCCc1ccc(O)cc1`, for which the Potency result with C33A, with Es-2, with HeLa, in the experiment on OV90, in the experiment on PA-1 and with Tov-21-G was “inactive” each time. In addition, the Potency result in the experiment with Tov112D and in the experiment on astro was “inactive” throughout. For the same molecule, the result (in the experiment on CAOV3; with CASKI; with Hek293T; in the experiment on JEG-3; in the experiment with SKOV3; in experiment [3]) was inactive. Moreover, the figures for the activity, negative = cell killing in experiment [1] (setting [4]), in [1] (setting [5]) and in [1] (setting [6]) were -7.62%, 3.08% and -19.3%, respectively. Moreover, the max response in experiment [2] was 0.0715%.
In the case of `CN1C(=O)C(O)N=C(c2ccccc2)c2cc(Cl)ccc21` (centres undefined), the activity, negative = cell killing in experiment [1] (setting [4]) was 2.89%; in [1] (setting [5]) it was -6.26%; in [1] (setting [6]) it was -24.3%.
For the molecule `CC(C)[C@H]1C(=O)N2CCC[C@H]2[C@]2(O)O[C@](NC(=O)[C@@H]3C[C@@H]4c5cccc6[nH]cc(c56)C[C@H]4N(C)C3)(C(C)C)C(=O)N12`, the activity, negative = cell killing in [1] (setting [4]) was -21%. Moreover, the Potency in [1] (tumour line A) is 7.08 µM (active).
With `C[C@]1(O)CC[C@H]2[C@@H]3CCC4=CC(=O)CC[C@]4(C)[C@@]3(F)[C@@H](O)C[C@@]21C`, the activity, negative = cell killing in experiment [1] (setting [4]) was -7.52%; in [1] (setting [5]) it was -21.3%. In experiment [1] (tumour line A), the Potency is 35.5 µM (active). The Potency entry in the experiment with astro was “inactive”.
For `Cc1nnc2n1-c1ccc(Cl)cc1C(c1ccccc1Cl)=NC2`, the activity, negative = cell killing in experiment [1] (setting [4]) is -10.7%; in experiment [1] (setting [5]) it was -8.42%; in [1] (setting [6]), -36.4%. In addition, the Potency entry with astro is “inactive”.
Turning to `CCCC(C)(COC(N)=O)COC(N)=O`, the activity, negative = cell killing in experiment [1] (setting [4]) is 0.449%; in [1] (setting [5]) it was -14.8%; in [1] (setting [6]) it was -19.1%. Also, the Potency entry in the experiment on astro is “inactive”. Also, the max response in experiment [2] is 3.06% and 3.91%.
With `C[C@]12CC[C@H]3[C@@H](CC[C@@]45O[C@H]4C(O)=C(C#N)C[C@]35C)[C@H]1CC[C@H]2O`, the Potency result in the experiment on C33A, in the experiment with Es-2, with HeLa, with OV90, in the experiment on PA-1 and in the experiment on Tov-21-G was “inactive” throughout. Besides, the Potency entry in the experiment with Tov112D was “inactive”. The result in the experiment with CAOV3, in the experiment with CASKI, in the experiment on Hek293T, in the experiment with JEG-3 and in the experiment with SKOV3 was inactive.
For `CN1CC[C@]23c4c5ccc(O)c4O[C@H]2[C@@H](O)C=C[C@H]3[C@H]1C5`, the Potency entry with C33A, in the experiment on Es-2, in the experiment with HeLa, in the experiment with OV90, with PA-1 and in the experiment on Tov-21-G was “inactive” each time. For the same molecule, the Potency result in the experiment with Tov112D and in the experiment with astro was “inactive” in each case. For the same molecule, the call in the experiment with CAOV3, with CASKI, in the experiment on Hek293T, in the experiment on JEG-3 and with SKOV3 was inactive. Further, the Potency in experiment [1] (tumour line A) is 20 µM (active).
Turning to `CN1C(=O)CC(=O)N(c2ccccc2)c2cc(Cl)ccc21`, the activity, negative = cell killing in experiment [1] (setting [4]) is -10.8%; in [1] (setting [5]), -2.22%; in experiment [1] (setting [6]), -21.5%.
On to `C[C@]12CCC(=O)C=C1CC[C@@H]1[C@H]3CC[C@](C)(O)[C@@]3(C)CC[C@@H]12`, for which the Potency entry with C33A, in the experiment with Es-2, with Tov-21-G and with astro was “inactive” each time. Besides, the Potency with HeLa is 31.6 µM (active); in [1] (tumour line A), 39.8 µM (active). In addition, the molecule was called inactive in the experiment with JEG-3. Moreover, in experiment [1] (at 91.6 µM (top of the series), tumour line B), the activity, negative = cell killing was -15.6%.

Source of the values: PubChem BioAssay (NCATS).
